Results taken from the supplement of paper PMC12350171.

How the values were obtained:
Conditions in all cases: 20 µM
P. vulgatus RND KO = test: growth AUC normalised to DMSO control (median) (fraction of control); higher = less growth inhibition, active = hit call of the paper
Method in brief: (§1)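 Each strain went through two overnight passages under anaerobic conditions before growth in mGAM in 96-well plates, starting at OD578 0.01, with each compound from the approved-drug library at 20 μM and 1% DMSO. Inside an anaerobic incubator, OD578 was recorded every hour for 24 h. Growth curves were cut off at entry into stationary phase, and the area under the curve was calculated by the trapezoidal rule and normalised to vehicle wells on the same plate. Reported values are medians of three biological replicates.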

P. vulgatus WT = test: as above
Method in brief: as §1

[1] = tested on: S. enterica typhimurium WT; test: as above
Method in brief: as §1

[2] = tested on: S. enterica typhimurium tolC KO; test: as above
Method in brief: as §1

[3] = tested on: Haemophilus parainfluenzae; test: growth AUC normalised to DMSO control (fraction of control); higher = less growth inhibition, active = hit call of the paper
Method in brief: (§2)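 Pathogens passaged twice anaerobically were inoculated at a starting OD578 of 0.01 into pre-reduced mGAM plates with drug at 20 μM and 1% DMSO, sealed with breathable membranes. Haemophilus parainfluenzae medium was supplemented with hemin and NAD. OD578 was read hourly for 24 h, with three biological replicates. Growth-curve AUC was computed by the trapezoidal rule up to the exponential-to-stationary transition and normalised to DMSO controls on the same plate.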

[4] = tested on: Salmonella enterica typhimurium; test: as above
Method in brief: as §2

Shigella flexneri = test: as above
Method in brief: as §2

Vibrio cholerae = test: as above
Method in brief: as §2

[5] = tested on: Yersinia pseudotuberculosis; test: as above
Method in brief: as §2

Measured: growth AUC normalised to DMSO control
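Throughout, for growth AUC normalised to DMSO control (median): active when median AUC fell below 0.1.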

C[C@]12C=CC(=O)C=C1CC[C@@H]1[C@@H]2CC[C@@]2(C)[C@H]1CC[C@]2(C)O [Methandrostenolone]
inactive: P. vulgatus RND KO 0.996 | P. vulgatus WT 0.998 | [1] 1.01 | [2] 0.982

CCCCCC[C@H]1C(=O)O[C@H](C)[C@H](NC(=O)c2cccc(NC=O)c2O)C(=O)O[C@@H](C)[C@@H]1OC(=O)CC(C)C [Antimycin A]
inactive: P. vulgatus RND KO 1.03 | P. vulgatus WT 1.05 | [1] 1.01 | [2] 1.01

COc1cc([C@@H]2c3cc4c(cc3[C@H](O)[C@H]3COC(=O)[C@H]23)OCO4)cc(OC)c1OC [Podophyllotoxin]
inactive: [3] 1.04 | [4] 0.999 | Shigella flexneri 0.999 | Vibrio cholerae 1.02 | [5] 1.01 | P. vulgatus RND KO 1 | P. vulgatus WT 1.02 | [1] 0.998 | [2] 0.996

Nc1ccncc1 [Dalfampridine]
inactive: P. vulgatus RND KO 1 | P. vulgatus WT 1.03 | [1] 1.02 | [2] 0.995

C#C[C@]1(O)C=C[C@H]2[C@@H]3CCC4=CC(=O)CC[C@@H]4[C@H]3CC[C@@]21CC [Gestodene]
inactive: P. vulgatus RND KO 0.978 | P. vulgatus WT 0.978 | [1] 0.997 | [2] 0.995

CC[C@@H](C(=O)[C@@H](C)[C@@H](O)[C@H](C)[C@@H]1O[C@@H]([C@@H](CC)C(=O)O)CC[C@@H]1C)[C@H]1O[C@]2(C=C[C@@H](O)[C@]3(CC[C@@](C)([C@H]4CC[C@](O)(CC)[C@H](C)O4)O3)O2)[C@H](C)C[C@@H]1C [Salinomycin sodium]
inactive: [1] 1.01 | [2] 0.781
active: P. vulgatus RND KO 0.00978 | P. vulgatus WT 0.00987
